Screening data (PubChem BioAssay)
Shown are actives, neighbours in structure and some others; about 7.5% of the full set was active somewhere.
NPC1 promoter act = NPC1 promoter activation; hit rate 2.4% among 320,000; Huh7 NPC1 promoter luciferase reporter, 24 h; Potency, µM (titrated, usually from 9.22 µM), for the others: top-dose activation, most hits filed as activators; further: % of control where 0% means no effect; nearly all actives have a fitted effect of over 60% in size
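Quantitative HTS used a cell-based reporter: Huh7 cells stably bearing the NPC1 promoter upstream of luciferase were treated with compounds for 24 h, and promoter activation was read as luminescence.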
Luc counter = counter-screen: inhibitors of Kinase-Glo firefly luciferase. Kinase-Glo luciferase, ATP luminescence, 8 min. Potency, µM (top dose mostly 38.3 µM), for inactives: top-dose activity change, negative = inhibition, usual class: inhibitors. hit rate 0.28% among 200,000; further: on the % scale 0 is the no-effect control and ±100 the full control effect; nearly all actives have a fitted effect of over 60% in size
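Luminescence was the read-out, taken after 8-minute incubation at ambient temperature. Luciferase turned over luciferin with 10 uM ATP in imidazole pH 7.2 buffer containing KCl, MgCl2, Tween 20 and BSA.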
Rab9 promoter act = activates the Rab9 promoter | Huh7 Rab9 promoter-luciferase reporter, luminescence, 24 h | Potency, µM (top dose mostly 9.22 µM), for the others: top-dose activation, negative = inhibition, hits mostly activators | hit rate 2.8% among 320,000 | AID 485297; further: % of control where 0% means no effect; nearly all actives have a fitted effect of over 60% in size
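Rab9 promoter-driven luciferase in stably transfected Huh7 cells; 1500 cells/well rested 2 h, exposed to compound in DMSO for 24 h at 37 °C, 5% CO2. Luminescence read 10 min after adding luciferase reagent at ambient temperature.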
SMN2 splice up = SMN2 splice variant enhancement | Potency, µM (series often up to 46.1 µM), for inactives: at the highest dose activity change, positive = activation, most hits filed as activators | AID 1458 | HEK293 SMN2-luciferase splicing reporter, luminescence, 30-36 h | hit rate 2.8% among 210,000; further: % of control where 0% means no effect; nearly all actives have a fitted effect of over 55% in size
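qHTS luciferase splicing reporter: luminescence rises when SMN2 exon 7 is included in transfected HEK293 cells. Compound exposure lasted 30-36 h at 37C, with 4.5 mM final sodium butyrate as control, followed by a ONE-Glo read.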
ELG1 genotox = inducers of genotoxicity in HEK293T ELG1-luciferase cells; HEK293T ELG1-luciferase reporter, luminescence, 16 h; Potency, µM (series often up to 46 µM), inactives show at the highest dose activity change, positive = activation, actives largely listed as activators; hit rate 1.3% among 330,000; AID 504466; further: % of control where 0% means no effect; nearly all actives have a fitted effect of over 60% in size
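16 hr compound incubation (37 °C, 5% CO2) of HEK293T cells carrying luciferase-tagged ELG1; luciferase then measured by ONE-Glo luminescence after 30 min at RT.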
FLuc counter = firefly luciferase modulation, counter-screen for miR-21 project | hit rate 6.9% among 360,000 | Potency, µM (doses to about 57.5 µM), without a hit: top-dose activity change, negative = inhibition, usual class: inhibitors | P08659 | purified FLuc, Km substrates, luminescence inhibition | AID 588342;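 further: plate controls were vehicle for no effect and reference inhibitor for full effect; nearly all actives have a fitted effect of over 55% in size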
Target sequence (P08659 whole entry, looked up): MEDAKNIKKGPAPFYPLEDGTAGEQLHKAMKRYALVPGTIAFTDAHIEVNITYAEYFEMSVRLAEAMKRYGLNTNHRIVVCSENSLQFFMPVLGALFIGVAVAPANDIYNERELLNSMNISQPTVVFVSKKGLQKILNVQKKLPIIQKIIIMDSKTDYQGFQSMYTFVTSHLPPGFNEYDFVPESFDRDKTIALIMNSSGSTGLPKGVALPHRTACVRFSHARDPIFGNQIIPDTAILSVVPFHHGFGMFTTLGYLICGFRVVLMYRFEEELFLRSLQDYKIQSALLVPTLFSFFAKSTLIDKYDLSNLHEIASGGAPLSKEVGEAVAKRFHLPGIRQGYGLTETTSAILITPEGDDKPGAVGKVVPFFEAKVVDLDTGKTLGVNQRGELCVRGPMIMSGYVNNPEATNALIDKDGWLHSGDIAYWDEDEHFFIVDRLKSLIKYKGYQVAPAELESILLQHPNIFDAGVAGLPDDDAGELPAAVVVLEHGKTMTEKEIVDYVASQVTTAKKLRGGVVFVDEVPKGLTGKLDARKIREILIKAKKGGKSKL
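Purified P. pyralis luciferase, 10 nM final, with Km-level 10 uM D-luciferin and 10 uM ATP in 50 mM Tris acetate pH 7.5, 10 mM Mg acetate, 0.01% Tween-20, 0.05% BSA; 6-point qHTS titration about 60 µM downward; luminescence read.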
Numbers without * were called inactive. The call rests on the fitted dose curve; in most records, active means well fitted curve in the direction sought with a large enough effect; inconclusive means small, poorly fitted or top-dose-only effect, or another doubt; inactive means no such curve, though single readings can be large; an effect the other way counts as inactive or inconclusive. Potency means the concentration at half of the fitted maximal effect.

For COc1ccccc1C(=O)N1CCC(c2noc(-c3ccc(S(=O)(=O)N4CCCC4)cc3)n2)CC1 the results were SMN2 splice up -75.0% and FLuc counter 3.7%.
`Oc1ccc(-c2csc(-c3cccnc3)n2)c(O)c1` gave NPC1 promoter act inconclusive, Luc counter -0.6%, Rab9 promoter act inconclusive, SMN2 splice up inconclusive, ELG1 genotox inconclusive and FLuc counter 3.01µM*.
Cc1cc2nc(-c3ccc(SCc4ccccc4C#N)nc3)[nH]c2cc1C was read as NPC1 promoter act 22.4%, Luc counter 3.7%, Rab9 promoter act inconclusive, SMN2 splice up 11.2µM*, ELG1 genotox inconclusive and FLuc counter 9.53µM*.
Screening O=C(N/N=C/c1ccoc1)c1cc(Br)ccc1O returned NPC1 promoter act -0.1%, Rab9 promoter act 2.6%, ELG1 genotox 9.9% and FLuc counter 3.01µM*.
`Cc1ccc(C)c(N(C)C(=O)C2CCN(S(=O)(=O)c3cccc4nsnc34)CC2)c1` gave SMN2 splice up -31.7% and FLuc counter -0.7%.
`O=C(c1ccc2c(c1)OCCO2)N(Cc1cccnc1)c1nc2c(F)cccc2s1` gave FLuc counter 16.9µM*.
For COc1ccc2c(c1OC)C(=O)N(c1nccs1)C2 the results were NPC1 promoter act inconclusive, Luc counter -4.3%, Rab9 promoter act inconclusive, SMN2 splice up 12.6µM*, ELG1 genotox 18.4µM* and FLuc counter 15.1µM*.
For Cc1cc(N2CCC(C)CC2)nc2ccc(NC(=O)CCC(=O)N3CCN(c4ccccc4F)CC3)cc12 the results were SMN2 splice up -11.7% and FLuc counter 4.78µM*.
For C/C(=N\NC(=O)Cn1ccc(C(F)(F)F)n1)c1ccc2c(c1)OCO2 the results were NPC1 promoter act -1.6%, Luc counter 0.3%, Rab9 promoter act 10.9%, SMN2 splice up -7.1%, ELG1 genotox -3.3% and FLuc counter -7.4%.
For C=CCN1C(=O)S/C(=C\c2ccc(N3CCOCC3)cc2C)C1=O the results were NPC1 promoter act inconclusive, Luc counter -1.6%, Rab9 promoter act 3.55µM*, ELG1 genotox inconclusive and FLuc counter 6.01µM*.
CCN(CC)C(=O)COc1ccc2c3c(c(=O)oc2c1C)CCCC3 was read as NPC1 promoter act 0.2%, Rab9 promoter act -3.5%, ELG1 genotox 0.4% and FLuc counter -2.1%.
Cn1nccc1C(=O)NCc1ccc2c(c1)CCN2C(=O)c1ccc(F)cc1 was read as FLuc counter -12.8%.
Screening Cn1c(NC(=O)/C=C/c2ccc(Cl)c(Cl)c2)cc(=O)n(C)c1=O returned NPC1 promoter act 28.4%, Luc counter 1.2%, Rab9 promoter act 22.0%, SMN2 splice up 22.2%, ELG1 genotox inconclusive and FLuc counter -18.7%.
For COc1cccc(-c2csc(N3CCN(C(=S)NCC(C)C)CC3)n2)c1 the results were NPC1 promoter act -1.4%, Rab9 promoter act -4.5%, ELG1 genotox -3.0% and FLuc counter inconclusive.
Cc1ccc(NC(=O)CSc2nccn2C2CCCC2)cc1 was read as FLuc counter -10.5%.
Screening CCN(CC)c1ccc(/C=N\NC(N)=O)cc1 returned NPC1 promoter act -4.3%, Luc counter -2.0%, Rab9 promoter act 3.9%, SMN2 splice up 2.5%, ELG1 genotox 16.1% and FLuc counter inconclusive.
